Screens deposited in PubChem by several laboratories.
In the library only some 2% were active in any assay of this set; here they are far more common.
MsrA inhibitor – bovine MsrA enzyme inhibitors, primary screen, biochemical, absorbance, HTS; Methionine sulfoxide reductase A (Bos taurus); purified bovine MsrA, absorbance read-out; inhibition, % at 15.5 µM; actives 0.75% (n = 360,000); AID 651718, 2012
PKA-R2B act – activators of PKA-R2B holoenzyme, primary screen, biochemical, fluorescence polarization, Cy5-IP20, human; cAMP-dependent protein kinase catalytic subunit beta (Homo sapiens) + cAMP-dependent …; PKA-R2B holoenzyme dissociation; R2B truncated from residue 108, S112A mutant; 0% DMSO only, 100% 113 µM cGMP; activation, % at 11.4 µM; actives 0.079% (n = 340,000); AID 504700, 2011;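 active means activation above a cutoff set at the mean over all compounds plus 3 SD, cut at about 18% in these data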;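 further: higher means more holoenzyme dissociation and a rise in polarization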
Target sequence (P31323 whole entry, looked up, other chains not shown, the tested form may be a part): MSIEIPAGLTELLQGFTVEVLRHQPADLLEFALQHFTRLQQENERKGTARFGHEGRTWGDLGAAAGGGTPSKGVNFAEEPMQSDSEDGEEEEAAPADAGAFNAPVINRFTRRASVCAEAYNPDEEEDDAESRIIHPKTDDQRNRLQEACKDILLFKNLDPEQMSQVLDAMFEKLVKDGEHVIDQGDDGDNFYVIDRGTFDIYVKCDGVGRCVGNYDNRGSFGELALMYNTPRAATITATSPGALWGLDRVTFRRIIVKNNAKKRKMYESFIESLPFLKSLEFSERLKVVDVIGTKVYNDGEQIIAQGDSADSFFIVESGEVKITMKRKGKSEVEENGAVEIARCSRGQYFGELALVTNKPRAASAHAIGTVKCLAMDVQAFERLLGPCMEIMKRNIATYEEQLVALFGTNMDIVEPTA
bovine MsrA act – bovine MsrA enzyme activators, primary screen, biochemical, absorbance, HTS. Methionine sulfoxide reductase A (Bos taurus). purified bovine MsrA, absorbance read-out. activation, % at 10.6 µM. actives 0.3% (n = 360,000). AID 602163, 2012; in the data active means activation above about 7.5%
Mot1-301 SUMO – yeast Mot1-301 growth rescue at high temperature, primary screen, SUMOylation pathway inhibitor project, S. cerevisiae, ATP luminescence, 38.5C | S. cerevisiae Mot1-301 growth rescue; percent above DMSO median, 100 means doubled | growth rescue, % at 18.8 µM | actives 1% (n = 320,000) | AID 2716, 2010;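 active means every valid replicate shows activation above 250% relative to neutral control wells; inactive means the rest, any valid replicate at or below 250%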
PKA-R1A act – activators of PKA-R1A holoenzyme, primary screen, biochemical, fluorescence polarization, Cy5-IP20, bovine R1A, mouse PKAc. cAMP-dependent protein kinase type I-alpha regulatory subunit (Bos taurus) + …. PKA-R1A dissociation; scaled: DMSO 0%, 113 µM cGMP 100%. activation, % at 11.4 µM. actives 0.083% (n = 340,000);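 active means percent activation above the mean of all tested compounds plus 3 SD, cut at about 19% in these data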;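 further: higher means more PKAc released from R1A so a rise in polarization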
MsrA conf – bovine MsrA inhibitors, retest, confirmation, biochemical, absorbance, HTS. shares compounds with MsrA inhibitor. purified bovine MsrA, absorbance read-out. inhibition, % at 15.5 µM. actives 41% (n = 2,300);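 further: coupled to thioredoxin reductase with NADPH and selenocystamine and DMSO as substrate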
Numbers stand for hits. Unless noted, no stated cut-off is given here; in the data, active means inhibition above about 4.5%; inactive means the rest.

Screening Cc1ccc(C2c3c(n[nH]c3C(C)C)C(=O)N2c2ccccc2)cc1 (stereo not given) returned MsrA inhibitor inactive.
For COC(=O)C1=C(C)N(C)C(=NCc2ccccc2C(F)(F)F)NC1CCc1ccccc1 (stereo not given) the results were MsrA inhibitor inactive.
For COC(=O)[C@]12C[C@H](CC(=O)N3CCCC3)C(=O)N(Cc3ccc4c(c3)OCO4)C1=C[C@H](COCc1ccccc1)O[C@@H]2C the results were MsrA inhibitor inactive.
For O=C(Nc1ccc(C(=O)O)cc1)/C(=C\c1ccc2c(c1)OCO2)NC(=O)c1ccco1 the results were MsrA inhibitor 7.4, PKA-R2B act inactive, bovine MsrA act inactive, Mot1-301 SUMO inactive, PKA-R1A act inactive and MsrA conf 5.0.
For N/C(=N\N=C\c1ccc2c(c1)OCO2)c1nonc1N the results were MsrA inhibitor 7.3, PKA-R2B act inactive, bovine MsrA act inactive, Mot1-301 SUMO inactive, PKA-R1A act inactive and MsrA conf inactive.
`O=C(Nc1ccc(C(=O)O)cc1)/C(=C\c1ccc2c(c1)OCO2)NC(=O)c1ccc(Br)o1` gave MsrA inhibitor 5.1, PKA-R2B act inactive, bovine MsrA act inactive, Mot1-301 SUMO inactive, PKA-R1A act inactive and MsrA conf inactive.
COc1cc(/C=N/N=C2/NC(=O)C(CC(=O)O)S2)ccc1OCc1ccc(Cl)cc1 (stereo not given) was read as MsrA inhibitor 5.3, PKA-R2B act inactive, bovine MsrA act inactive, Mot1-301 SUMO inactive, PKA-R1A act inactive and MsrA conf 6.0.
Screening O=C(O)c1cccc(NS(=O)(=O)c2ccc3c(c2)C(=O)c2ccccc2C3=O)c1 returned MsrA inhibitor 33, PKA-R2B act inactive, bovine MsrA act inactive, Mot1-301 SUMO inactive, PKA-R1A act inactive and MsrA conf 25.
`Cn1c(C(=O)O)cc2c(=O)n3ccccc3nc21` gave MsrA inhibitor 5.3, PKA-R2B act inactive, bovine MsrA act inactive, Mot1-301 SUMO inactive, PKA-R1A act inactive and MsrA conf inactive.
For COc1ccc2c(c1)c(CC(=O)OCC(=O)O)c(C)n2C(=O)c1ccc(Cl)cc1 the results were MsrA inhibitor inactive, PKA-R2B act inactive, bovine MsrA act inactive and PKA-R1A act inactive.
COCCNC(=O)/C(C#N)=C1\N=C(NC(=O)c2ccco2)c2ccccc21 was read as MsrA inhibitor 4.8, PKA-R2B act inactive, bovine MsrA act inactive, PKA-R1A act inactive and MsrA conf inactive.
For N#Cc1cc(NC2CCCC2)c([N+](=O)[O-])cc1C#N the results were MsrA inhibitor 43, PKA-R2B act inactive, bovine MsrA act inactive, Mot1-301 SUMO inactive, PKA-R1A act inactive and MsrA conf inactive.
O=C1NC(=O)/C(=C\c2ccc(OCc3cccc(C(=O)O)c3)c(Cl)c2)N1 was read as MsrA inhibitor 5.3, PKA-R2B act inactive, bovine MsrA act inactive, Mot1-301 SUMO inactive, PKA-R1A act inactive and MsrA conf inactive.
`COc1ccccc1CC(NC(C)=O)C(=O)NC1CCN(c2nnnn2-c2ccccc2)CC1` (stereo not given) gave PKA-R2B act inactive, bovine MsrA act inactive, Mot1-301 SUMO inactive and PKA-R1A act inactive.
Screening O=C(O)c1ccc(NC2=C(n3nnc4ccccc43)C(=O)c3ccccc3C2=O)cc1 returned MsrA inhibitor 58, PKA-R2B act inactive, bovine MsrA act inactive, Mot1-301 SUMO inactive, PKA-R1A act inactive and MsrA conf 53.
For COc1ccc([C@H]2C[C@@H](n3cc(C4CC4)nn3)[C@H](O)CN2CC2CCCCC2)cc1 the results were MsrA inhibitor inactive, PKA-R2B act inactive, bovine MsrA act inactive and PKA-R1A act inactive.
`COC(=O)CSc1nnc(-c2ccncc2)n1N` gave MsrA inhibitor inactive, PKA-R2B act inactive, bovine MsrA act inactive, Mot1-301 SUMO inactive and PKA-R1A act inactive.
Cc1ccc(NC(=O)CN2C(=O)NC(C)(C3CC3)C2=O)c([N+](=O)[O-])c1 (stereo not given) was read as MsrA inhibitor 9.4, PKA-R2B act inactive, bovine MsrA act inactive, Mot1-301 SUMO inactive, PKA-R1A act inactive and MsrA conf 6.0.
